Where “and” joins values, the source holds several entries; their conditions need not be identical. Equal entries are not always repeated. The panel holds about 83,000 compounds, 20% with a hit somewhere; the sample as a whole holds those more often.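 The endpoint reported here, percent growth, reads 100 for growth as untreated, 0 for no net growth and -100 for all cells dead.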 Calls of active or inactive are those of the source. How the source made its calls: active means growth percent below 10; inactive means the rest.

Our source for the growth values is PubChem BioAssay (NCI).

The assay concerns HL-60(TB) leukemia. Briefly: NCI-60 one-dose screen, 48 h (100 = growth as untreated, 0 = no growth, -100 = all killed). The note with it: 10 µM unless noted.
Regarding `N#CC1=C(c2cccs2)Nc2c(c(-c3ccccc3)nn2-c2ccccc2)C12C(=O)Nc1ccccc12` (stereo not drawn), the growth is 0.7% (active). With `O=C(c1ccc(OCCN2CCOCC2)cc1)C1[C@H](c2ccc(Cl)cc2)[C@@H](c2ccccc2)NC12C(=O)Nc1ccc(Cl)cc12` (stereo partly drawn), the growth was -12.7% (active).

Turning to `O=C(c1ccc(O)cc1)C1[C@H](c2ccccc2Br)[C@@H](c2ccccc2)NC12C(=O)Nc1ccccc12` (stereo partly drawn), the growth was 19.8% (inactive). Turning to `Cc1cc(N=C2NC(=O)/C(=C/c3cc(C(C)(C)C)c(O)c(C(C)(C)C)c3)S2)n[nH]1`, the growth was 5.2% (active). The value for `O=C1Nc2ccc(Cl)cc2/C1=C/c1ccc(OCc2ccc(Br)cc2F)cc1` was 83.2% (inactive). Regarding `CCc1ccc(SC2c3cc(OC)ccc3Oc3nc(N)c(C#N)c(N)c32)cc1` (stereo not drawn), the growth was -77.8% (active). Turning to `CC1[C@H]2[C@H](C[C@H]3[C@@H]4CC=C5c6sc(Nc7ccccc7F)nc6CC[C@]5(C)[C@H]4CC[C@@]32C)O[C@]12CC[C@@H](C)CO2` (stereo partly drawn), the growth was -41.9% (active). The result for `CN1C(=O)/C(=C/c2ccco2)S/C1=N/c1nccs1` reads 102% (inactive); that for `CSc1ccc(OCc2nc3ccccc3n2-c2cccc(NS(C)(=O)=O)c2)cc1`, 115% (inactive) and 105% (inactive). With `Cc1cccc2cc(-c3cc(-c4ccccc4)nc(=O)[nH]3)c(Cl)nc12`, the growth is 55.3% (inactive). For `Nc1nnc(-c2c[nH]c3ncc(Br)cc23)c(-c2c[nH]c3ccc(F)cc23)n1`, the growth is -0.929% (active).

With `COc1ccc(-c2nnc3c(/C=C/c4ccc(Br)cc4)nc4ccccc4n23)cc1`, the growth is 3.92% (active). The result for `O=c1ccc(Cn2c(C(F)(F)F)cc3c(Cl)ncnc32)c[nH]1` reads -20.6% (active); that for `COc1cccc(O)c1/C=C1\SCc2cc3c(OC)cccc3[o+]c21`, 100% (inactive). The value for `CN(C)CCOc1ccc(C(=O)C2[C@H](c3ccc(Cl)cc3)[C@@H](c3ccccc3)NC23C(=O)Nc2ccc(Br)cc23)cc1` (stereo partly drawn) was -60.6% (active); that for `COc1ccc(/C=C/C(=O)c2ccc(N3CCN(C)CC3)cc2)c(C(F)(F)F)c1` was -24.7% (active); that for `Clc1cccc(Cl)c1/C=C/c1cc(/C=C/c2ccc(Br)cc2)c2ccccc2n1` was 101% (inactive). The value for `CC(=O)OC[C@@]1(C)C2CC[C@]3(C)C(CC=C4C5CC(C)(C)CC[C@]5(C(=O)Nc5ccc(Br)cc5)CC[C@]43C)[C@@]2(C)C[C@@H](OC(C)=O)[C@@H]1OC(C)=O` (stereo partly drawn) was 32.3% (inactive); that for `O=C(CSc1nnc(-c2c[nH]c3ccccc23)n1-c1ccccc1)c1ccc(Cl)cc1` was 88.9% (inactive). Take `COc1ccc(C(=O)NNC(=O)CSc2nc3sc4c(c3c(=O)n2-c2ccc(Cl)cc2)CCCC4)cc1`: the growth was 64.5% (inactive). The value for `CCN1C(=O)/C(=N\N=C(/C)c2ccc3c(c2)Nc2ccccc2S3)c2cc(Cl)ccc21` was 75.2% (inactive); that for `COc1cc2oc(-c3cccc(C(=O)Nc4ccc(Cl)cc4)c3)cc(=O)c2c(OCCNC(=O)[C@@H](N)CCC(=O)O)c1OC` was 81.6% (inactive). With `COC(=O)c1c(C(=O)OC)c2n(c1C)[C@@H]([C@@H](C)[C@H]1CC[C@H]3[C@@H]4CCC5=CC(=O)CC[C@]5(C)[C@H]4CC[C@]13C)SC2`, the growth was 7% (active). With `CCCCNC(=S)Nc1ccc(OCc2nc3ccccc3[nH]2)cc1`, the growth is 31.7% (inactive). The result for `O=C1/C(=C/c2cccc3c2OCO3)Cc2c(F)cc(Br)cc21` reads 97.8% (inactive).

`CC(C)(C)Nc1nc2cc(Cl)c(Cl)cc2nc1S(C)(=O)=O`: the growth is 36.8% (inactive). The result for `Cn1cc(-c2cc(N)n3nc(-c4c[nH]c5ccccc45)cc3n2)c2cc(F)ccc21` reads 7.1% (active). For the compound `Cc1cc2nc3c([nH]c2cc1C)c1ccc(=O)cc1n3CCN(C)C`, the growth was 16.8% (inactive). The result for `O=C1N/C(=N\c2nccs2)S/C1=C\c1cccs1` reads 25.1% (inactive); that for `N#Cc1c(NC(=O)c2ccc(C(F)(F)F)cc2)sc2c1CCC(O)=C2`, 6.28% (active). Consider `C#CCOc1ccc(/C=N/Nc2nc(-c3cc4cc(Br)ccc4oc3=O)cs2)cc1OC`, for which the growth was 71.1% (inactive). As for `Cc1ccc(/C(CSc2nnc(-c3c[nH]c4ccccc34)n2-c2ccccc2)=N/O)cc1`, the growth was -13.8% (active).

For the compound `Cc1ncsc1-c1ccc(CNC(=O)[C@@H]2C[C@@H](O)CN2C(=O)[C@@H](NC(=O)C2(F)CC2)C(C)(C)C)c(OCCOCCOCCOCCOc2nc(Nc3cc(S(C)(=O)=O)ccc3N[C@@H](c3cccc4c3OC(F)(F)O4)c3ncccc3Cl)nc(N3CCNCC3)n2)c1`, the growth is 72% (inactive).
